# Hit rate of the full screen: of about 360,000 compounds, about 2,600 (0.72%) were called active. Inconclusive results (about 5%) are left out. Calls follow the shape of the dose curve; as a rule, active = well fitted inhibition curve with a large enough effect; inconclusive = small, poorly fitted or top-dose-only effect; inactive = no such curve, though single readings can be large or run the other way. Only a selection was taken, and actives are over-represented in it overall.
# Experiment: Primary qHTS for Inhibitors of ATXN expression; also: nearly all actives have a fitted effect of over 55% in size
# Conditions: HEK-293 ATXN2-luciferase reporter, luminescence, 24 h; series mostly up to 57 µM; activity change, negative = inhibition: at the top concentration
# Excerpt: University of Utah School of Medicine, Salt Lake City, Utah
# Spinocerebellar ataxia type 2 (SCA2) is a multisystem neurodegenerative disease caused by a dominantly acting mutation leading to expansion of a polyQ domain in the ataxin-2 protein (ATXN2). SCA2 patients develop progressive ataxia and later lose function in other neuronal systems. Prominent parkinsonian signs develop in some patients. Like many neurodegenerative disorders, no symptomatic or disease-modifying treatments are known.
# The primary objective of the proposed research is to identify compounds inhibiting ATXN2 expression and to test them for efficacy in SCA2 mouse models. We have developed a cell-based assay paired with an in vivo mouse model using identical luciferase expression constructs. This approach takes advantage of an ATXN2-luciferase transgene, with the luciferase gene flanked by the upstream and downstream portions of the ATXN2 gene. Here we describe a 5-7 dose quantitative high thoroughput screen (qHTS) for compounds lowering ATXN2 expression. We screened the NIH Molecular Libraries Small Molecule Repository (MLSMR) and NCGC's mechanistically annotated (MIPE) and drug repurposing (NPC) collections of compounds for lowering expression of an ATXN2-luciferase reporter in HEK-293 cells. The assay is a multiplexed cell viability assay to ensure target reduction in the absence of cytotoxicity. Secondary qHTS assays included a CMV-luciferase reporter expressed in HEK-293 cells as well as a biochemical assay using recombinant luciferase to detect inhibitors of the reporter enzyme. Compounds that inhibit ATXN2 expression but is not cytotoxic were selected for confirmatory and secondary screens.
# PROTOCOL TABLE (as described by Inglese J, Shamu CE and Guy RK. 2007)
# SEQUENCE No. (e.g., 1, 2, 3, etc.); […] (e.g., Cells, Incubation, Reagent, etc.); VALUE; DESCRIPTION.
# 1; Cells; 4 uL; white, solid bottom, 1536-well Greiner assay plate.
# 2; Incubation; 2 hr; 37 degree C in 5% humidified CO2.
# 3; Compounds; 23 nL; Kalypsis pintool (Wako USA) equipped with a 1536-well pin head.
# 4; Incubation; 24 hr; 37 degree C in 5% humidified CO2.
# 5; Reagent; 1 uL; Gly-Phe-7-Amino-4-trifluoromethylcoumarin.
# 6; Incubation; 30 min; 37 degree C in 5% humidified CO2.
# 7; Detection; Fluorescence; ViewLux plate reader (PerkinElmer).
# 8; Reagent; 3 uL; SteadyGlo luciferase solution (Promega).
# 9; Incubation; 5 min; room temperature.
# 10; Detection; Luminescence; ViewLux plate reader (PerkinElmer).
# NOTES (numbers refer to Sequence numbers above)
# 1. S2 cells expressing ATXN2-luciferase reporter were suspended in phenol-red free DMEM and dispensed in assay plates using a Multidrop Combi dispenser (Thermo Fisher Scientific).
# 2. Assay plates were incubated. Evaporation was prevented by covering assay plates with metal lids containing holes to allow gas diffusion.
# 3. Compounds were added in a dose response manner with the final concentrations of 57, 11.4, 2.28, 0.46, 0.091, 0.018, 0.0037 uM. Vehicle-only plates, with DMSO being pin-transferred to columns 5-48, were inserted uniformly at the beginning and the end of each library to monitor and record any shifts in assay performance.
# 5. 125 uM Gly-Phe-7-Amino-4-trifluoromethylcoumarin (MP Biomedicals) working concentration was used at a final concentration of 25 uM.
# 7. To assess cell viability; the assay plates were read using the ViewLux high-throughput CCD imager (PerkinElmer), wherein single end-point fluorescence measurement was acquired (excitation 405/10; emission 540/25 nm).
# 8. Detection reagent SteadyGlo Luciferase (Promega) was added to the assay plate.
# 10. Luminescence is then measured on the ViewLux imager equipped with a clear emission filter using a 2 sec exposure. All screening operations were performed on a fully integrated robotic system (Kalypsys) containing one RX-130 and two RX-90 anthropomorphic robotic arms (Staubli).
# […]
# % is scaled to controls: 0 for no effect and ±100 for the full control effect; potency is read from the fitted curve at half-maximal effect.
Compound,"activity change, negative = inhibition",Potency
O=P(OC1=CCCCC1)(c1ccccc1)c1ccccc1,-7.03% (inactive),
COC(=O)C1=C(c2ccc(OCc3ccccc3)cc2)C[C@@H]2CC[C@H]1N2C(=O)NCc1ccc(Cl)cc1,-22.2% (inactive),
CC1=C(C(=O)O)N2C(=O)[C@@H](N)[C@H]2SC1,1.93% [at 25.6 µM] (inactive),
C[C@]12CC[C@H](O)C[C@H]1CC[C@@H]1C2CC[C@]2(C)[C@@H](C3=CC(=O)OC3)[C@@H](O)C[C@]12O (stereo not given in full),,2 µM (active)
COc1cccc(C(c2nnnn2-c2ccc3c(c2)OCCO3)N2CCC3(CC2)C(=O)NCN3c2ccccc2)c1OC (stereo not given),-36.2% (inactive),
CC1N=C(N)OC1c1ccccc1 (stereo not given),7.78% [at 116 µM] (inactive),
COC1C(O)C(C)OC(OC2CCC3(C=O)C(CCC4C3CCC3(C)C(C5=CC(=O)OC5)CCC43O)C2)C1O (stereo not given),-78.8% (inactive),
COC(=O)CN(CCCl)P1(=O)OCCCN1CCCl (stereo not given),3.04% (inactive),
CC[N+]1(CCOC(=O)C(O)(c2ccccc2)c2ccccc2)CCCCC1,25.5% (inactive),
Cc1ncsc1CCCl,11.9% (inactive),
S=C(NCCc1ccccc1)N1Cc2cc(N3CCOCC3)ccc2-n2nncc2C1,-12.2% (inactive),
CCCOC(=O)c1cncn1C(C)c1ccccc1 (stereo not given),9.45% (inactive),
C[C@]12CCC3C(CC[C@H]4C[C@@H](O)CC[C@]34C)C1CC[C@@H]2O (stereo not given in full),-11.2% (inactive),
O=C1NC(=O)N(c2ccc(F)cc2)C(=O)/C1=C/c1ccc2c(c1)CCCN2Cc1ccccc1,-11.9% (inactive),
COc1cc(C(=O)N2Cc3ccc(Br)cc3-n3nncc3C2)cc(OC)c1OC,7.09% (inactive),
CCCn1c(C(=O)c2ccccc2OC)nc2ccccc21,1.9% (inactive),
CCC(C)(O)C(=O)OC1C(=O)OC2CC3C(C)=CC(=O)C(O)C3(C)C3C4(O)OCC23C1C(C)C4O (stereo not given),,0.168 µM (active)
CO[C@]12CC[C@@]3(C[C@@H]1[C@](C)(O)C(C)(C)C)[C@@H]1Cc4ccc(O)c5c4[C@@]3(CCN1CC1CC1)[C@H]2O5,,35.5 µM (active)
O=S(=O)(O)C(F)(F)C(F)(F)C(F)(F)C(F)(F)F,3.26% [at 116 µM] (inactive),
O=C(NCC1=C(c2ccc3ccccc3c2)C[C@@H]2CC[C@H]1N2Cc1ccco1)c1cccs1,-20.2% (inactive),

Compound,"activity change, negative = inhibition",Potency
O=C1NC(=O)N(CCc2ccc(F)cc2)C(=O)/C1=C/C=C/c1ccccc1,,10 µM (active)
O=C(O)COc1ccccc1/C=C1\C(=O)NC(=O)N(CCC2=CCCCC2)C1=O,6.1% (inactive),
CCCCC1C(=O)NC(=O)N(C2CCCCC2)C1=O (stereo not given),10.8% (inactive),
COC(=O)C1=C(c2ccc(OCc3ccccc3)cc2)C[C@@H]2CC[C@H]1N2C(=O)NCc1cccc(F)c1,-10.1% (inactive),
O=C(N/N=C/c1ccc([N+](=O)[O-])o1)c1cc([N+](=O)[O-])cc([N+](=O)[O-])c1O,4.24% (inactive),
O=c1[nH]c2ccccc2n1C1CCN(C(c2ccccc2)c2nnnn2Cc2ccccc2)CC1 (stereo not given),,25.1 µM (active)
CC(=O)NC(=O)NC(C)Cc1ccccc1 (stereo not given),2.01% (inactive),
O=c1[nH]c2ccccc2n1C1CCN(C(c2ccnc3ccccc23)c2nnnn2Cc2ccccc2)CC1 (stereo not given),0% (inactive),
CCOC(=O)[C@]12Cc3ccccc3[C@H]1N(C1CCCCC1)C(=O)c1cc(OC)ccc12,,7.94 µM (active)
Cc1cccc(Cn2cccc(C(=O)Nc3ccc4c(c3)OCCO4)c2=O)c1,-24.9% (inactive),
CCOC(=O)[C@]12Cc3cc(OC)ccc3[C@H]1N(C(C)C)C(=O)c1ccccc12,,17.8 µM (active)
Oc1ccc2c3c1OC1[C@H](O)CC[C@@]4(O)[C@@H](C2)N(CC2CC2)CC[C@]314 (stereo not given in full),,inactive
CSCCC(c1nnnn1C(C)(C)C)N1CCC(n2c(=O)[nH]c3ccccc32)CC1 (stereo not given),-18.6% (inactive),
CC(Cc1ccccc1)NCCC(c1ccccc1)c1ccccc1 (stereo not given),,28.2 µM (active)
CC(=Cc1csc(C)n1)[C@@H]1C[C@H]2O[C@]2(C)CCC[C@H](C)[C@@H](O)[C@@H](C)C(=O)C(C)(C)[C@@H](O)CC(=O)O1,-17.3% (inactive),
O=C(NC1CCCCC1)N1Cc2cc(N3CCCCC3)ccc2-n2nncc2C1,2.55% (inactive),
NCCc1ccc(S(=O)(=O)F)cc1,1.91% (inactive),
CC(Cc1ccccc1)NC=O (stereo not given),7.92% (inactive),
CNC(=S)N/N=C1\C2CN3CCN(C2)CC1(c1ccccc1)C3,1.34% (inactive),
CC(C)=C[C@@H]1[C@@H](C(=O)OCc2coc(Cc3ccccc3)c2)C1(C)C,-1.03% (inactive),
